The test system of this test is RARb:RXRa (NR concentration 270 nM, RXRa partner concentration 90 nM). Briefly: PBM binding z-score (relative to random genomic background probes); higher = stronger binding; sequences stand for … in GC…GCGATTGACAGCGTAGAATGAAGG
The method in brief:
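Ligand-free nuclear receptor dimers were bound for 1 h to custom Agilent 4×180K protein-binding microarrays. Detection used antibodies against each partner (one per run). Binding z-scores rest on regression-normalized fluorescence, with random background probes as the reference.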
For CTACCAAAGTGAACAAGGTCGTTGATTACTATTC, the PBM binding z-score came to 0.821.

The sequence GCTAGTTGCTCAGTAAAAGGTCACACACCGGTCG showed a PBM binding z-score of 4.1.

Take TCTCGGGGGACACGAAAGGTCAGAGCTCGACATC: the PBM binding z-score came out at 4.48.

AGTCAAAGTTCATCTAGGTAACGTAAGATATGCT displayed a PBM binding z-score of 5.01.

In turn, ATATGTAGGTCACATCCGGGTCATTCAGGCTATG gave a PBM binding z-score of 4.34.

AGAATGAGGTTAAGAGCAGGGAAACAGAATACAT displayed a PBM binding z-score of 1.71.

In the case of GCTTACGGGTCAAAGGTTATAGCCTGAATAGAAT, the PBM binding z-score is 4.65.

The sequence CAAGCTAGGTCACGAAAGGTCAAAGTCGAATGAC returned a PBM binding z-score of 5.61.

For TAGCCTATGTCATGGGCCAGTATACCACGCGAAC, the PBM binding z-score is 0.192.

In the case of CGTCCAAGGTCAGCAGGTCAGTGACAGCGACGTG, the PBM binding z-score was determined as 5.27.

For the sequence TCATATAGGTAAAGGTGAAAGTGGAACGATATGA, the PBM binding z-score is 2.13.

The sequence ATCTCAAGGTAACCAAGTTCAGTGAATGCCGAAC gave a PBM binding z-score of 1.62.

CCTTACGGGTCAAGGTGATAGCACGGGTGGTACG: the PBM binding z-score stood at 4.11.

In the case of ACAGACAGGTGAGTGAAGGTATCTCAGCTGGACG, the PBM binding z-score is 0.255.

Take CAAACTAGGTCAAAGGTCCAAGTCGAGCCAACCA: the PBM binding z-score was found to be 4.19.

Sequence ATATGTAGGTTAAGGGTCAGTCAGGTTGGTTCGC gave a PBM binding z-score of 3.51.

In turn, TCTGCTAGGTCAGTTGTTCAGCTAACGAGCTGCC gave a PBM binding z-score of 3.15.

AGTCAAAGTTCAGGAGGAGGTAACGTAAAGCACG displayed a PBM binding z-score of 4.57.

Take CCTTGCAGGCCAATCTGGGTCACTCAAGGCTTGA: the PBM binding z-score worked out at 1.53.

Sequence AGAACGAAGGCAATGAGTTGATAGCACGGGTGGC returned a PBM binding z-score of -0.477.

The sequence AGTCAAAGTTCACTAGGTAACGTGAGATTCAGCT displayed a PBM binding z-score of 4.72.

As for GTACCAAGGTGAATTGGTCGTTGATGAGTAGGCG, the PBM binding z-score is 1.17.

These data come from the supplement of paper PMC6555819.
